# Measurements from PubChem BioAssay (NCATS).
# “And” between values parts separate entries of the source, which are not always exact repeats. Identical values can stand only once. Results filed as inconclusive are left out. The source made the active and inactive calls. The call rests on the fitted dose curve; in most records, active means well fitted inhibition curve with a large enough effect; inconclusive means small, poorly fitted or top-dose-only effect; inactive means flat fitted curve, though single readings scatter.
# Tested on: KB-3-1
# Test: Cytotoxic Profiling of Annotated Libraries Using Quantitative High-Throughput Screening (AID 1296008); further: nearly all actives have a fitted effect of over 60% in size
# Conditions: Five cell lines viability, CellTiter-Glo ATP luminescence, 48-72 h; max response: active compounds read low
# In short: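 Cytotoxicity was measured as CellTiter-Glo ATP luminescence, read after 10 min at room temperature. Compound treatment of the cells lasted 48 or 72 hr at 37 degrees Celsius in a qHTS format.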
# On the % scale 0 is the no-effect control and ±100 the full control effect; potency means the concentration at half of the fitted maximal effect.
SMILES,max response,Potency
CCC(=O)O,-11.1% (inactive),–
C=C1CC[C@@H]2[C@](C)(CO)[C@H](O)CC[C@@]2(C)[C@@H]1CC(=O)C1=CCOC1=O,-15.5% (inactive),–
CCN(CC)c1ccc(N=Nc2ccc(S(=O)(=O)N(C)C)cc2)c(S(=O)(=O)NCC[n+]2ccccc2)c1,-15.2% (inactive),–
CCCCCCCCCCCCCCCCCC(=O)[O][Al],-8.23% (inactive),–
CC#CCC(C)[C@H](O)/C=C/[C@@H]1[C@H]2c3cccc(CCCC(=O)O)c3O[C@H]2C[C@H]1O (stereo not given in full),-28.3% (inactive),–
C=Cc1ccccc1,-0.236% (inactive),–
CCC(=O)OCC(=O)[C@@]1(OC(=O)CC)[C@H](C)C[C@H]2[C@@H]3CCC4=CC(=O)C=C[C@]4(C)[C@@]3(F)[C@@H](O)C[C@@]21C,-9.03% (inactive),–
Cc1cc2ncc(C(=O)NCC(C)(C)NCC(=O)N3CCC[C@H]3C#N)cn2n1,3.28% (inactive),–
COc1cc([C@@H]2c3cc4c(cc3C(O[C@@H]3O[C@@H]5COC(c6cccs6)O[C@H]5[C@H](O)[C@H]3O)C3COC(=O)[C@@H]32)OCO4)cc(OC)c1O (stereo not given in full),–,3.66 µM (active)
CCCCCCCCCC(=O)O,-12.8% (inactive),–
NCCCC[C@H](NC(=O)[C@@H]1CCCN1C(=O)[C@@H]1CSSC[C@H](N)C(=O)N[C@@H](Cc2ccc(O)cc2)C(=O)N[C@@H](Cc2ccccc2)C(=O)N[C@@H](CCC(N)=O)C(=O)N[C@@H](CC(N)=O)C(=O)N1)C(=O)NCC(N)=O,0.366% (inactive) and -14.6% (inactive),–
CCn1c(=O)c(-c2ccc(-c3cncs3)cc2Cl)cc2cnc(Nc3ccc(N4CCN(C)CC4)cc3)nc21,–,10.3 µM (active)
Nc1ncnc2c1c(-c1ccc(Oc3ccccc3)cc1)nn2[C@@H]1CCCNC1,-20% (inactive),–
COC(=O)C[C@](O)(CCCC(C)(C)O)C(=O)O[C@@H]1C(OC)=CC23CCCN2CCc2cc4c(cc2[C@H]13)OCO4 (stereo not given in full),–,0.058 µM (active)
O=C1O[C@H]2[C@H](O)[C@@H]1OC(O)[C@H]2O (stereo not given in full),-7.29% (inactive),–
O=C(CO)[C@@H](O)[C@H](O)[C@H](O)CO,-8.15% (inactive),–
COC(C)=O,-9.47% (inactive),–
COc1cc2[nH]c(C)c(CCN3CCN(c4ccccc4)CC3)c2cc1OC,-9.43% (inactive),–
O=C(O)CC(O)(CC(=O)O)C(=O)O,-1.69% (inactive),–
CC(C)(O)C1Cc2c(ccc(C(=O)CCc3ccccc3)c2O)O1 (stereo not given),-17.9% (inactive),–

SMILES,max response,Potency
CS(=O)(=O)NC(=O)CCC/C=C\C[C@H]1C(=O)C[C@@H](O)[C@@H]1/C=C/[C@H](O)COc1ccccc1,-12.3% (inactive),–
Cc1cc(Nc2ccccc2C(=O)O)ccc1Cl,-5.19% (inactive),–
CC(=O)CC(=O)Nc1ccc(Cl)c(C(F)(F)F)c1,–,23.1 µM (active)
CCN(CC)CCOC(=O)c1ccc(N)cc1Cl,1.25% (inactive),–
C/C(=C(/CCO)SSCC1CCCO1)N(C=O)Cc1cnc(C)nc1N (stereo not given),-15.4% (inactive) and -10.3% (inactive),–
C=CS(=O)(=O)O,-7.41% (inactive),–
O=P(O)(O)C(O)(Cc1cnc2ccccn12)P(=O)(O)O,-1.58% (inactive),–
CC1=C(C(=O)OCCN(Cc2ccccc2)c2ccccc2)C(c2cccc([N+](=O)[O-])c2)C(P2(=O)OCC(C)(C)CO2)=C(C)N1 (stereo not given),26.8% (inactive),–
CCC(=O)OCC(=O)[C@@]1(OC(=O)CC)[C@@H](C)C[C@H]2[C@@H]3CCC4=CC(=O)C=C[C@]4(C)[C@@]3(Cl)[C@@H](O)C[C@@]21C,-12.3% (inactive),–
CN[C@@H]1CCc2[nH]c3ccc(C(N)=O)cc3c2C1,-3.81% (inactive),–
CC(=O)OC[C@H]1O[C@@H](O[C@H]2[C@H](O)[C@@H](OC(=O)c3ccccc3C(=O)O)[C@H](O)O[C@@H]2COC(C)=O)[C@H](O)[C@@H](OC(=O)c2ccccc2C(=O)O)[C@@H]1O,-12.2% (inactive),–
O=C(CCCN1CCC(n2c(=S)[nH]c3ccccc32)CC1)c1ccc(F)cc1,8.28% (inactive),–
FC(F)(F)c1ccccc1-c1cc(C(F)(F)F)c2nc(C3=NOC4(CCCCC4)C3)[nH]c2c1,-18.9% (inactive),–
CCC(C)[C@H]1O[C@]2(C=C[C@@H]1C)C[C@@H]1C[C@@H](C/C=C(\C)[C@@H](O[C@H]3C[C@H](OC)[C@@H](O[C@H]4C[C@H](OC)[C@H](NC(C)=O)[C@H](C)O4)[C@H](C)O3)[C@@H](C)/C=C/C=C3\CO[C@@H]4[C@H](O)C(C)=C[C@@H](C(=O)O1)[C@]34O)O2 (stereo not given in full),–,9.2 µM (active)
O=P(O)(O)OC(CO)CO,1.53% (inactive),–
O.O=C([O-])CC([S-])C(=O)[O-].[Au+].[Na+].[Na+] (stereo not given),-7.82% (inactive),–
C/C=C1\NC(=O)[C@H]2CSSCC/C=C/[C@H](CC(=O)N[C@H](C(C)C)C(=O)N2)OC(=O)C(C(C)C)NC1=O (stereo not given in full),–,0.0092 µM (active)
C[C@H](CSC(=O)c1ccccc1)C(=O)N1C[C@@H](Sc2ccccc2)C[C@H]1C(=O)O,-1.05% (inactive),–
C[N+](C)(CCCCCC[N+](C)(C)C1c2ccccc2-c2ccccc21)C1c2ccccc2-c2ccccc21,-17.2% (inactive),–
O=C[C@H](O)[C@@H](O)[C@H](O[C@H]1O[C@H](CO)[C@@H](O[C@H]2O[C@H](CO)[C@@H](O)[C@H](O)[C@H]2O)[C@H](O)[C@H]1O)[C@H](O)CO,-9.17% (inactive),–
